Measurements taken from PubChem BioAssay (NCI).
Compounds without any hit were thinned out: in the full panel of roughly 79,000, 15% have a hit. A number with no mark means an inactive call. Activity calls are given as the source filed them. Cut-off read from the data, not from the text of the source: active = growth inhibition above about 70%; inactive = the rest.

Legend:
[1] = NCI Yeast Anticancer Drug Screen. Data for the rad50 strain (AID 155);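 note: 0% = growth of vehicle-only cultures of the same strain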; conditions: S. cerevisiae rad50 strain growth inhibition, stronger effect = higher value
Procedure, shortened: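 Inhibition values express reduced yeast growth in compound-treated cultures relative to vehicle-treated controls.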

[2] = NCI Yeast Anticancer Drug Screen. Data for the mec2-1 strain (AID 157); conditions: S. cerevisiae mec2-1 strain, stronger effect = higher value
Procedure, shortened: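 Yeast mec2-1 mutant treated with compound. Readout: growth inhibition vs vehicle controls.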

[3] = NCI Yeast Anticancer Drug Screen. Data for the sgs1 mgt1 strain (AID 161);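 note: 0% = growth of cultures given vehicle only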; conditions: S. cerevisiae sgs1 mgt1 strain, stronger effect = higher value
Procedure, shortened: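 Read-out: growth inhibition vs vehicle controls. Cells: mutant yeast strain deficient in DNA damage repair.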

[4] = NCI Yeast Anticancer Drug Screen. Data for the cln2 rad14 strain (AID 165);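 note: 0% = growth equal to vehicle treated cultures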; conditions: S. cerevisiae cln2 rad14 strain, stronger effect = higher value
Procedure, shortened: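 cln2 rad14 yeast strain; compound exposure; growth inhibition read vs vehicle controls.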

[5] = NCI Yeast Anticancer Drug Screen. Data for the bub3 strain (AID 167); conditions: S. cerevisiae bub3 mutant strain, stronger effect = higher value
Procedure, shortened: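 Steps: expose the mutant yeast strain to compound; grow alongside vehicle-treated cultures; measure growth; express inhibition against the vehicle cultures.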

[6] = NCI Yeast Anticancer Drug Screen. Data for the mlh1 rad18 strain (AID 175); conditions: S. cerevisiae mlh1 rad18 strain growth inhibition, stronger effect = higher value
Procedure, shortened: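 Yeast w/ defined DNA-repair lesions; compound exposure; growth vs vehicle controls → % inhibition.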

[7] = at 5.0 µM (retest, dose inferred, filed as 0.5)
[8] = at 50.0 µM (retest, dose inferred, filed as 5.0)

Structure (SMILES): O=c1oc(-c2ccccc2)nc2ccccc12
- growth inhibition [1, 7]: 4%
- growth inhibition [1, 8]: 41%
- growth inhibition ([1]; at 50.0 µM): 76.5% (active)
- growth inhibition [2, 7]: 4%
- growth inhibition [2, 8]: 17%
- growth inhibition ([2]; at 50.0 µM): 31.2%
- growth inhibition [3, 7]: 0%
- growth inhibition [3, 8]: 9%
- growth inhibition ([3]; at 50.0 µM): 58.9%
- growth inhibition [4, 7]: 4%
- growth inhibition [4, 8]: 4%
- growth inhibition ([4]; at 50.0 µM): 27.5%
- growth inhibition [5, 7]: 0%
- growth inhibition [5, 8]: 11%
- growth inhibition ([5]; at 50.0 µM): 38.9%
- growth inhibition [6, 7]: -4%
- growth inhibition [6, 8]: 20%
- growth inhibition ([6]; at 50.0 µM): 42.8%

Structure (SMILES): [O-][n+]1c2c(cc3ccccc31)Cc1ccccc1-2
- growth inhibition [1, 7]: 2%
- growth inhibition [1, 8]: 31%
- growth inhibition ([1]; at 50.0 µM): 21.7%
- growth inhibition [2, 7]: 3%
- growth inhibition [2, 8]: 19%
- growth inhibition ([2]; at 50.0 µM): 35%
- growth inhibition [3, 7]: -3%
- growth inhibition [3, 8]: 5%
- growth inhibition ([3]; at 50.0 µM): -22.6%
- growth inhibition [4, 7]: 4%
- growth inhibition [4, 8]: 3%
- growth inhibition ([4]; at 50.0 µM): 20.4%
- growth inhibition [5, 7]: 7%
- growth inhibition [5, 8]: 29%
- growth inhibition ([5]; at 50.0 µM): 24.4%
- growth inhibition [6, 7]: 3%
- growth inhibition [6, 8]: 20%
- growth inhibition ([6]; at 50.0 µM): 30.7%

Structure (SMILES): COC(=O)C12CCC(C)(C)CC1C1=CCC3C4(C)CC(O)C(O)C(C)(C(=O)OC)C4CCC3(C)C1(CO)CC2 (stereo unspecified)
- growth inhibition [1, 7]: 30%
- growth inhibition [1, 8]: 97% (active)
- growth inhibition ([1]; at 50.0 µM): 91.5% (active)
- growth inhibition [2, 7]: 30%
- growth inhibition [2, 8]: 99% (active)
- growth inhibition ([2]; at 50.0 µM): 91.7% (active)
- growth inhibition [3, 7]: 15%
- growth inhibition [3, 8]: 99% (active)
- growth inhibition ([3]; at 50.0 µM): 91.8% (active)
- growth inhibition [4, 7]: 39%
- growth inhibition [4, 8]: 99% (active)
- growth inhibition ([4]; at 50.0 µM): 91.4% (active)
- growth inhibition [5, 7]: 26%
- growth inhibition [5, 8]: 99% (active)
- growth inhibition ([5]; at 50.0 µM): 88.8% (active)
- growth inhibition [6, 7]: 31%
- growth inhibition [6, 8]: 98% (active)
- growth inhibition ([6]; at 50.0 µM): 85.8% (active)

Structure (SMILES): S=C(Nc1ccccc1)SCc1ccc(Cl)cc1
- growth inhibition [1, 7]: 1%
- growth inhibition [1, 8]: 96% (active)
- growth inhibition ([1]; at 50.0 µM): 90.6% (active)
- growth inhibition [2, 7]: -6%
- growth inhibition [2, 8]: 98% (active)
- growth inhibition ([2]; at 50.0 µM): 67.2%
- growth inhibition [3, 7]: 1%
- growth inhibition [3, 8]: 96% (active)
- growth inhibition ([3]; at 50.0 µM): 84.7% (active)
- growth inhibition [4, 7]: -6%
- growth inhibition [4, 8]: 96% (active)
- growth inhibition ([4]; at 50.0 µM): 38.5%
- growth inhibition [5, 7]: -5%
- growth inhibition [5, 8]: 97% (active)
- growth inhibition ([5]; at 50.0 µM): 86.4% (active)
- growth inhibition [6, 7]: -7%
- growth inhibition [6, 8]: 97% (active)
- growth inhibition ([6]; at 50.0 µM): 85.5% (active)

Structure (SMILES): CC(=O)Nc1ccc2c(ccc3cccc[n+]32)c1
- growth inhibition [1, 7]: -2%
- growth inhibition [1, 8]: 0%
- growth inhibition ([1]; at 50.0 µM): 96.7% (active)
- growth inhibition [2, 7]: -10%
- growth inhibition [2, 8]: -6%
- growth inhibition ([2]; at 50.0 µM): 97.2% (active)
- growth inhibition [3, 7]: 1%
- growth inhibition [3, 8]: 10%
- growth inhibition ([3]; at 50.0 µM): 95.8% (active)
- growth inhibition [4, 7]: -2%
- growth inhibition [4, 8]: -6%
- growth inhibition ([4]; at 50.0 µM): 95.2% (active)
- growth inhibition [5, 7]: -7%
- growth inhibition [5, 8]: -13%
- growth inhibition ([5]; at 50.0 µM): 96.5% (active)
- growth inhibition [6, 7]: -1%
- growth inhibition [6, 8]: -3%
- growth inhibition ([6]; at 50.0 µM): 96.3% (active)

Structure (SMILES): CCCCCCCCCCCCCCCCCc1nnc(N)o1
- growth inhibition [1, 7]: 1%
- growth inhibition [1, 8]: 24%
- growth inhibition ([1]; at 50.0 µM): -11.8%
- growth inhibition [2, 7]: 7%
- growth inhibition [2, 8]: 33%
- growth inhibition ([2]; at 50.0 µM): -0.5%
- growth inhibition [3, 7]: 18%
- growth inhibition [3, 8]: 51%
- growth inhibition ([3]; at 50.0 µM): 19%
- growth inhibition [4, 7]: 1%
- growth inhibition [4, 8]: 36%
- growth inhibition ([4]; at 50.0 µM): 45.6%
- growth inhibition [5, 7]: 6%
- growth inhibition [5, 8]: 40%
- growth inhibition ([5]; at 50.0 µM): 11.2%
- growth inhibition [6, 7]: 6%
- growth inhibition [6, 8]: 25%
- growth inhibition ([6]; at 50.0 µM): -3.6%

Structure (SMILES): Cc1ccc(C(=O)OCC(C)C)cc1N=NN(C)C
- growth inhibition [1, 7]: 4%
- growth inhibition [1, 8]: 21%
- growth inhibition ([1]; at 50.0 µM): 68.8%
- growth inhibition [2, 7]: -3%
- growth inhibition [2, 8]: -6%
- growth inhibition ([2]; at 50.0 µM): 19.9%
- growth inhibition [3, 7]: -5%
- growth inhibition [3, 8]: 14%
- growth inhibition ([3]; at 50.0 µM): 29.4%
- growth inhibition [5, 7]: -1%
- growth inhibition [5, 8]: 48%
- growth inhibition ([5]; at 50.0 µM): 31.1%
- growth inhibition [6, 7]: -24%
- growth inhibition [6, 8]: 38%
- growth inhibition ([6]; at 50.0 µM): 8.3%

Structure (SMILES): O=c1[nH]cnc2c1ncn2CCc1ccccc1
- growth inhibition [1, 7]: 0%
- growth inhibition [1, 8]: -6%
- growth inhibition ([1]; at 50.0 µM): -11.6%
- growth inhibition [2, 7]: -6%
- growth inhibition [2, 8]: -2%
- growth inhibition ([2]; at 50.0 µM): -1.55%
- growth inhibition [3, 7]: -3%
- growth inhibition [3, 8]: -5%
- growth inhibition ([3]; at 50.0 µM): -4.45%
- growth inhibition [4, 7]: -4%
- growth inhibition [4, 8]: 3%
- growth inhibition ([4]; at 50.0 µM): 49.1%
- growth inhibition [6, 7]: 4%
- growth inhibition [6, 8]: -10%
- growth inhibition ([6]; at 50.0 µM): -19.8%

Structure (SMILES): CCC(CC)C(=O)O.[Ag]
- growth inhibition [1, 7]: 99% (active)
- growth inhibition [1, 8]: 99% (active)
- growth inhibition ([1]; at 50.0 µM): 99.2% (active)
- growth inhibition [2, 7]: 99% (active)
- growth inhibition [2, 8]: 99% (active)
- growth inhibition ([2]; at 50.0 µM): 99.6% (active)
- growth inhibition [3, 7]: 99% (active)
- growth inhibition [3, 8]: 99% (active)
- growth inhibition ([3]; at 50.0 µM): 99.6% (active)
- growth inhibition [4, 7]: 99% (active)
- growth inhibition [4, 8]: 99% (active)
- growth inhibition ([4]; at 50.0 µM): 99.2% (active)
- growth inhibition [6, 7]: 99% (active)
- growth inhibition [6, 8]: 99% (active)
- growth inhibition ([6]; at 50.0 µM): 99.2% (active)

Structure (SMILES): COc1cccc2c1C(=O)c1c(O)c3c(c(O)c1C2=O)CC(O)(C(C)=O)CC3OC1CC(NCC2(O)OCC(O)C(O)C2O)C(O)C(C)O1 (stereo unspecified)
- growth inhibition [1, 7]: 54%
- growth inhibition [1, 8]: 98% (active)
- growth inhibition ([1]; at 50.0 µM): 85.2% (active)
- growth inhibition [2, 7]: 33%
- growth inhibition [2, 8]: 98% (active)
- growth inhibition ([2]; at 50.0 µM): 86.5% (active)
- growth inhibition [3, 7]: 38%
- growth inhibition [3, 8]: 98% (active)
- growth inhibition ([3]; at 50.0 µM): 79.8% (active)
- growth inhibition [4, 7]: 38%
- growth inhibition [4, 8]: 94% (active)
- growth inhibition ([4]; at 50.0 µM): 73.3% (active)
- growth inhibition [5, 7]: 27%
- growth inhibition [5, 8]: 98% (active)
- growth inhibition ([5]; at 50.0 µM): 83.2% (active)
- growth inhibition [6, 7]: 62%
- growth inhibition [6, 8]: 97% (active)
- growth inhibition ([6]; at 50.0 µM): 87.9% (active)
